{"source": "PubChem BioAssay (NCATS)", "key": {"[1]": {"molecular_target": "Calcium and integrin-binding protein 1 (Homo sapiens) (UniProt Q99828)", "sequence (Q99828 whole entry, looked up)": "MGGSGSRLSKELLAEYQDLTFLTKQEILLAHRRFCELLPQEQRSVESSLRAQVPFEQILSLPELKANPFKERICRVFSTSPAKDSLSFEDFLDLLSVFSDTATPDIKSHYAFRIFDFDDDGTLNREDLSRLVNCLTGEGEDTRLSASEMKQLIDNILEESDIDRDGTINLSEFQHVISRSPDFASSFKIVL", "assay": "Primary qHTS for Identification of Calcium Integrin Binding Protein 1 (CIB1) Competitor (AID 1508620); also: top concentration of the series differs between compounds", "procedure,_shortened": "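Fluorescence polarization competition: GST-tagged CIB1 (1 uM final) preincubated with compound 15 min at room temperature, then FITC-labelled alphaIIb peptide (100 nM final) added. After 15 min at room temperature, polarization read at Ex 480/Em 540.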"}, "[2]": {"assay": "Primary qHTS for small molecule stabilizers of the endoplasmic reticulum resident proteome: Secreted ER Calcium Modulated Protein (SERCaMP) assay (AID 1508630)", "procedure,_shortened": "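The SH-SY5Y reporter protocol was run at 3 concentrations up to 38.3 uM (primary) or 11 concentrations (follow-up): 16 h compound, 100 nM thapsigargin for 4 h, then extracellular luciferase luminescence.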"}, "[3]": {"assay": "Primary qHTS for inhibitors of nuclear receptor binding SET domain protein 2 (NSD2) in an isogenic RCH-ACV NSD2 p.E1099K mutant (9B) (AID 1645876); also: nearly all actives have a fitted effect of over 70% in size; also: potency is read from the fitted curve at half-maximal effect"}, "[4]": {"assay": "A High-Content qHTS Against Drug Library for the Identification of Small Molecules that Inhibit DYT1 Early Onset Primary Dystonia-Associated Cell Pathology (AID 1645839; calls by dose curve; also: series mostly up to about 46 µM)", "procedure,_shortened": "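Cells were seeded and left for 24 h, then dosed with compound alongside tetracycline induction of mutant EGFP-TorsinA. They were incubated for 48 h, fixed in 4% paraformaldehyde, permeabilized and imaged for mislocalization (%pathology) and cell count.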"}, "[5]": {"molecular_target": "Cytochrome P450 2C9 (Homo sapiens) (UniProt P11712)", "sequence (P11712 whole entry, looked up)": "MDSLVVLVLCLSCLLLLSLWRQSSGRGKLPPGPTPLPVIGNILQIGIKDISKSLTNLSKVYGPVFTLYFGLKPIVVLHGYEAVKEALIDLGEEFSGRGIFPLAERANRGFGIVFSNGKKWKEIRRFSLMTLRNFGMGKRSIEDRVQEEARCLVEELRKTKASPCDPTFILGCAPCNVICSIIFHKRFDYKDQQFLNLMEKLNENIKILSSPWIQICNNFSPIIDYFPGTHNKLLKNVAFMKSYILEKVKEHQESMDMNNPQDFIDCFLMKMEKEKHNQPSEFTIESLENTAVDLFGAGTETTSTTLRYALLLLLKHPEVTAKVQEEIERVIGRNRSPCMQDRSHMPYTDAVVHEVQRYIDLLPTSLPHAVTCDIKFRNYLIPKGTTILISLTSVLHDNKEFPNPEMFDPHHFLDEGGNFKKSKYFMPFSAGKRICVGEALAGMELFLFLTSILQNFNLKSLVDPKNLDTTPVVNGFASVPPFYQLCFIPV", "assay": "Cytochrome P450 family 2 subfamily C member 9 (CYP2C9) small molecule antagonists: luciferase biochemical (cell-free) qHTS assay (AID 1645842; active = well fitted curve in the direction sought with a large enough effect in the repeat runs; an effect the other way counts as inactive or inconclusive; also: series mostly up to about 57 µM; nearly all actives have a fitted effect of over 55% in size)", "procedure,_shortened": "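P450-Glo CYP2C9 system: proluciferin substrate with enzyme in mix containing 0.4% BSA, 10 min at room temperature, then NADPH regeneration solution added and incubated 1 h at 37C. Detection reagent stopped reaction; luminescence read after 20 min as RLU.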"}, "[6]": {"assay": "Primary qHTS for inhibitors of nuclear receptor binding SET domain protein 2 (NSD2) in an RCH-ACV wild type WT cells (2C) (AID 1645877); also: nearly all actives have a fitted effect of over 70% in size"}, "[7]": {"molecular_target": "Cytochrome P450 2D6 (Homo sapiens) (UniProt P10635)", "sequence (P10635 whole entry, looked up)": "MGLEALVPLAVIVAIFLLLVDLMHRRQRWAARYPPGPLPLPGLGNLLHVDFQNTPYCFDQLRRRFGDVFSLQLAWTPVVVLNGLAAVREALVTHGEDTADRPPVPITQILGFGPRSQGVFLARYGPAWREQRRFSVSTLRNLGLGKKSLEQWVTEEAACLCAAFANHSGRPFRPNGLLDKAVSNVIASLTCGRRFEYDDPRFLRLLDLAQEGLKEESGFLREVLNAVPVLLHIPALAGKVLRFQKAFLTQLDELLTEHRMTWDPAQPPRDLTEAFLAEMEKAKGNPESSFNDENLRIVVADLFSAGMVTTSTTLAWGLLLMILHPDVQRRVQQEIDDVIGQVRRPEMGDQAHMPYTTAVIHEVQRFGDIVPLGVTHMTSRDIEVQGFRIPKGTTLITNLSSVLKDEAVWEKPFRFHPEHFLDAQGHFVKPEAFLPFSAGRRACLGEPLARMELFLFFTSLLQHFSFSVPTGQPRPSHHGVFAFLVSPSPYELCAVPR", "assay": "Cytochrome P450 family 2 subfamily D member 6 (CYP2D6) small molecule antagonists: luciferase biochemical (cell-free) qHTS assay (AID 1645840; active = well fitted curve in the direction sought with a large enough effect in the repeat runs; an effect the other way counts as inactive or inconclusive; also: nearly all actives have a fitted effect of over 55% in size; also: potency is read from the fitted curve at half-maximal effect; as to activity change, negative = inhibition: series mostly up to about 57 µM)", "procedure,_shortened": "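P450-Glo CYP2D6 system: proluciferin substrate converted by enzyme to luciferin, read by luminescence proportional to activity. Enzyme-substrate mix with compound 10 min at room temperature, then NADPH regeneration 1 h before detection reagent.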"}}, "note": "Inconclusive results are not listed. Where a call stands in place of a potency, no number is given. Values without a mark were called inactive. Activity calls are given as the source filed them. Unless noted, calls follow the shape of the dose curve; as a rule, active = well fitted curve in the direction sought with a large enough effect; inconclusive = small, poorly fitted or top-dose-only effect, or another doubt; inactive = no such curve, though single readings can be large; an effect the other way counts as inactive or inconclusive."}
{"smiles": "COc1cc2oc(-c3ccc(O)cc3O)cc2c(OC)c1CC=C(C)C", "values": [{"measurement": "Potency", "setting": "[1]", "value": "inactive"}]}
{"smiles": "C=C1CCC2C(C)(C)C(O)CCC2(C)C1CCC(C)CCO", "note": "(stereo not given)", "values": [{"measurement": "Potency", "setting": "[1]", "value": "inactive"}]}
{"smiles": "C=C(C)[C@@H]1CC[C@]2(C)CC[C@]3(C)[C@H](CC[C@@H]4[C@@]5(C)CC[C@@H](O)C(C)(C)[C@@H]5CC[C@]43C)[C@@H]12", "values": [{"measurement": "Potency", "setting": "[1]", "value": "inactive"}]}
{"smiles": "CC(=O)O[C@H]1C(=O)[C@@]2(C)[C@H]([C@H](OC(=O)c3ccccc3)[C@]3(O)C[C@H](OC(=O)[C@H](O)[C@@H](NC(=O)c4ccccc4)c4ccccc4)C(C)=C1C3(C)C)[C@]1(OC(C)=O)CO[C@@H]1C[C@@H]2O", "values": [{"measurement": "Potency", "setting": "[1]", "value": "inactive"}, {"measurement": "outcome", "setting": "[2]", "value": "inactive"}, {"measurement": "Potency", "setting": "[3]", "value": "0.0069 µM (active)"}]}
{"smiles": "CNC(C)C(=O)NC(C(=O)N1CCCC1c1nc(C(=O)c2ccc(F)cc2)cs1)C1CCCCC1", "note": "(stereo not given)", "values": [{"measurement": "Potency", "setting": "[1]", "value": "inactive"}]}
{"smiles": "CC1(C)CCCC2(C)C(CO)C(CO)=CCC12", "note": "(stereo not given)", "values": [{"measurement": "Potency", "setting": "[1]", "value": "inactive"}]}
{"smiles": "CC(C)/C=C1\\NC(=O)C(C(C)C)n2c1nc1c(c2=O)C=CC=CO1", "note": "(stereo not given)", "values": [{"measurement": "Potency", "setting": "[1]", "value": "inactive"}]}
{"smiles": "CCC(C(=O)O)c1ccc(N2Cc3ccccc3C2=O)cc1", "note": "(stereo not given)", "values": [{"measurement": "Potency", "setting": "[1]", "value": "inactive"}, {"measurement": "outcome", "setting": "[2]", "value": "inactive"}, {"measurement": "Potency", "setting": "[4]", "value": "inactive"}, {"measurement": "Potency", "setting": "[5]", "value": "inactive"}, {"measurement": "Potency", "setting": "[3]", "value": "inactive"}, {"measurement": "Potency", "setting": "[6]", "value": "inactive"}]}
{"smiles": "Cc1cccc(-c2[nH]c(Cc3cccc(C(N)=O)c3)nc2-c2ccc3nccnc3c2)n1", "values": [{"measurement": "Potency", "setting": "[1]", "value": "inactive"}, {"measurement": "Potency", "setting": "[7]", "value": "13.5 µM (active)"}]}
{"smiles": "CO[C@H]1C[C@@H]2CC[C@@H](C)[C@@](O)(O2)C(=O)C(=O)N2CCCC[C@H]2C(=O)O[C@H]([C@H](C)C[C@H]2CC[C@@H](OP(C)(C)=O)[C@H](OC)C2)CC(=O)[C@H](C)/C=C(\\C)[C@@H](O)[C@@H](OC)C(=O)[C@H](C)C[C@H](C)/C=C/C=C/C=C/1C", "values": [{"measurement": "Potency", "setting": "[1]", "value": "inactive"}]}
{"smiles": "CCC(C)C(=O)OC1CC(C)C=C2C=CC(C)C(CCC(O)CC(O)CC(=O)O)C21", "note": "(stereo not given)", "values": [{"measurement": "Potency", "setting": "[1]", "value": "inactive"}]}
{"smiles": "CCOCCOC(=O)/C=C/c1ccc(OC)cc1", "values": [{"measurement": "Potency", "setting": "[1]", "value": "inactive"}, {"measurement": "Potency", "setting": "[4]", "value": "inactive"}, {"measurement": "Potency", "setting": "[7]", "value": "inactive"}]}
{"smiles": "CC(C)N(CCCCOCC(=O)NS(C)(=O)=O)c1cnc(-c2ccccc2)c(-c2ccccc2)n1", "values": [{"measurement": "Potency", "setting": "[1]", "value": "inactive"}]}
{"smiles": "C=CC(C)(C)c1[nH]c2cc3c(cc2c1CC1NC(=O)C2=CCCN2C1=O)C=CC(C)(C)O3", "note": "(stereo not given)", "values": [{"measurement": "Potency", "setting": "[1]", "value": "inactive"}]}
{"smiles": "C=CC1C(OC2OC(CO)C(O)C(O)C2O)OC=C(C(=O)OC)C1CC(=O)OCC1C(C)C(O)CC1C(CO)COC(=O)CC1C(C(=O)O)=COC(OC2OC(CO)C(O)C(O)C2O)/C1=C\\C", "note": "(stereo not given)", "values": [{"measurement": "Potency", "setting": "[1]", "value": "inactive"}]}
{"smiles": "O=C(O)c1c(O)c(-c2ccccc2)nc2ccccc12", "values": [{"measurement": "Potency", "setting": "[1]", "value": "inactive"}, {"measurement": "Potency", "setting": "[4]", "value": "inactive"}, {"measurement": "Potency", "setting": "[7]", "value": "inactive"}, {"measurement": "Potency", "setting": "[3]", "value": "inactive"}]}
{"smiles": "C/C1=C\\CCC2=C[C@@H](OC2=O)c2c(C)coc2C1", "values": [{"measurement": "Potency", "setting": "[1]", "value": "inactive"}]}
{"smiles": "OCC1OC(Oc2cc(O)cc(/C=C/c3ccc(O)cc3)c2)C(O)C(O)C1O", "note": "(stereo not given)", "values": [{"measurement": "Potency", "setting": "[1]", "value": "inactive"}]}
{"smiles": "COc1cc2ncnc(Nc3cccc(Cl)c3F)c2cc1OC(=O)N1CCN(C)C[C@H]1C", "values": [{"measurement": "Potency", "setting": "[1]", "value": "inactive"}]}
{"smiles": "CCNCc1nc2c(N)nc3ccccc3c2n1CC(C)(C)O", "values": [{"measurement": "Potency", "setting": "[1]", "value": "inactive"}, {"measurement": "Potency", "setting": "[7]", "value": "5.35 µM (active)"}]}
{"smiles": "O=S(=O)(Nc1ccccn1)c1ccc(N=Cc2c(O)[nH]c3ccc4ncsc4c23)cc1", "values": [{"measurement": "Potency", "setting": "[1]", "value": "inactive"}]}
{"smiles": "Cc1cc(Nc2nc(NC(C)c3ncc(F)cn3)ncc2Cl)n[nH]1", "note": "(stereo not given)", "values": [{"measurement": "Potency", "setting": "[1]", "value": "inactive"}]}
{"smiles": "C[C@@H]1O[C@@H](O[C@@H]2[C@@H](O[C@@H]3O[C@@H](C)[C@H](O[C@@H]4OC[C@H](O)[C@H](O[C@@H]5OC[C@@H](O)[C@H](O)[C@H]5O)[C@H]4O)[C@@H](O[C@@H]4OC[C@](O)(CO)[C@H]4O)[C@H]3O)[C@H](OC(=O)[C@]34CCC(C)(C)C[C@H]3C3=CCC5[C@@]6(C)C[C@H](O)[C@H](O[C@@H]7O[C@H](CO[C@@H]8OC[C@H](O)[C@H](O)[C@H]8O)[C@@H](O)[C@H](O)[C@H]7O)C(C)(C)C6CC[C@@]5(C)[C@]3(C)C[C@H]4O)OC[C@H]2O)[C@H](O)[C@H](O)[C@H]1O", "note": "(stereo not given in full)", "values": [{"measurement": "activity change, negative = inhibition", "setting": "[1]", "value": "-4.21% [at 12.4 µM]"}]}
{"smiles": "CC(=O)O[C@@H]1[C@H](O[C@@H]2O[C@@H](CO)[C@H](O)[C@H]2O)[C@@H](O[C@@H]2O[C@@H](C)[C@H](O[C@@H]3OC[C@@H](O)[C@H](O)[C@H]3O)[C@@H](O)[C@H]2O)[C@H](OC(=O)[C@]23CCC(C)(C)C[C@H]2C2=CCC4[C@@]5(C)CC[C@H](O[C@@H]6O[C@H](C(=O)O)[C@@H](O)[C@H](O)[C@H]6O[C@@H]6O[C@H](CO)[C@H](O)[C@H](O)[C@H]6O)[C@@](C)(C=O)C5CC[C@@]4(C)[C@]2(C)CC3)O[C@@H]1C", "note": "(stereo not given in full)", "values": [{"measurement": "activity change, negative = inhibition", "setting": "[1]", "value": "-9.52% [at 12.4 µM]"}]}
{"smiles": "CC(C)=CCCC1(C)C=Cc2c(c(C)cc3c2[nH]c2ccccc23)O1", "note": "(stereo not given)", "values": [{"measurement": "Potency", "setting": "[1]", "value": "inactive"}, {"measurement": "outcome", "setting": "[2]", "value": "inactive"}]}
